PubChem BioAssay (NCATS)
Several values for one entry are separate records, joined by “and”; a condition that tells them apart may be missing. Identical values can stand only once. Results filed as inconclusive are left out. Some compounds were tested as several samples or in several runs, with calls that do not always agree. Values without a mark were called inactive. Activity calls are given as the source filed them. Calls come from the whole dose curve; as a rule, active = well fitted inhibition curve with a large enough effect; inconclusive = small, poorly fitted or top-dose-only effect; inactive = flat fitted curve, though single readings scatter.

system: not listed separately; experiment: Drug repurposing screens with cells derived from glioblastoma tumor samples (AID 1345199); conditions: GBM patient neurospheres viability, ATP luminescence, 48 h; at 46.1 µM (top of the series); tumour line C; note: nearly all actives have a fitted effect of over 40% in size
How it was run: (§1)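 Primary testing used CD133+ neurospheres from four GBM patients, seven concentrations, 48 h exposure and ATP-based viability; confirmation added three slower-growing patient lines.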
% is set by controls: 0 for no effect and ±100 for the full control effect; potency is the fitted concentration of half-maximal effect.

SMILES | activity, negative = cell killing
c1ccc2c(c1)OCC(CN1CCCCC1)O2 (stereo not drawn) | -13%
CCOC(=O)[C@H](CS)NCCN[C@@H](CS)C(=O)OCC | -15.5%
C=CC[N+]1([C@H]2C[C@H]3[C@@H]4CC[C@H]5C[C@H](O)[C@@H](N6CCOCC6)C[C@]5(C)[C@H]4CC[C@]3(C)[C@H]2OC(C)=O)CCCC1 | -21.7%
ClC(Cl)Cl | -5.54%
CO[C@@H]1[C@H](OC(=O)/C=C/C=C/C=C/C=C/C(=O)O)CC[C@]2(CO2)[C@H]1[C@@]1(C)O[C@@H]1CC=C(C)C | 4.82%
CC(C)Cc1ccc([C@@H](C)C(=O)NS(C)(=O)=O)cc1 | -23.4%
CNCC(=O)N[C@@H](CCCN=C(N)N)C(=O)N[C@H](C(=O)N[C@@H](Cc1ccc(O)cc1)C(=O)N[C@H](C(=O)N[C@@H](Cc1cnc[nH]1)C(=O)N1CCC[C@H]1C(=O)N[C@@H](C)C(=O)O)C(C)C)C(C)C | -6.49%
OC[C@H]1O[C@@H](O[C@H]2[C@H](O)[C@@H](O)[C@H](O)O[C@@H]2CO)[C@H](O)[C@@H](O)[C@@H]1O | -13.5%
OCCOCCOCCO | 4.43%
CO/N=C(/C(=O)N[C@@H]1C(=O)N2C(C(=O)O)=C(COC(N)=O)CS[C@H]12)c1ccco1 | 6.13% and -0.48%
CCCCCCCCCC(=O)NO | -21.2% and 7.01%
CO[C@H]1O[C@@H]2O[C@@]3(C)CC[C@H]4[C@H](C)CC[C@@H]([C@H]1C)[C@@]24OO3 | -10.2%
Cc1ccc(C(C)(C)c2ccc(C)cc2)cc1 | -10.1%
NCCO/C=C/[C@H](N)C(=O)O | 26.3%
CCN(CC)CCOc1ccccc1OC | -28.2%
NCC[C@H](O)C(=O)N[C@@H]1C[C@H](N)[C@@H](O[C@H]2O[C@H](CN)[C@@H](O)[C@H](O)[C@H]2O)[C@H](O)[C@H]1O[C@H]1O[C@H](CO)[C@@H](O)[C@H](N)[C@H]1O | -4.11%
N#Cc1ccc2c(c1)N(CCCN1CCC(O)CC1)c1ccccc1S2 | 15.3%
CC(C)(C)CC(C)(C)c1ccc(OCCO)cc1 | -20.5%
CCCCCCCCCCCCCCCCCC(=O)OC[C@@H](O)[C@H]1OC[C@H](O)[C@H]1O | -1.68%
OC[C@H]1O[C@@](CO)(O[C@H]2O[C@H](CO)[C@@H](O)[C@H](O)[C@H]2O)[C@@H](O)[C@@H]1O | -22.3%
O=C(O)/C=C/C(=O)Nc1ccc(S(=O)(=O)Nc2nccs2)cc1 | -5.24%
[O-][N+](=Nc1ccccc1)c1ccccc1 | -6.88%
Oc1ccc(Cl)c2c1CCC2 | -12.7%
Oc1cccc(O)c1O | 15.2%
CC1=CC(=O)NS(=O)(=O)O1 | -19.5%
OC[C@H]1O[C@@H]2O[C@H]3[C@H](O)[C@@H](O)[C@@H](O[C@H]4[C@H](O)[C@@H](O)[C@@H](O[C@H]5[C@H](O)[C@@H](O)[C@@H](O[C@H]6[C@H](O)[C@@H](O)[C@@H](O[C@H]7[C@H](O)[C@@H](O)[C@@H](O[C@H]1[C@H](O)[C@H]2O)O[C@@H]7CO)O[C@@H]6CO)O[C@@H]5CO)O[C@@H]4CO)O[C@@H]3CO | -2.87%
C(=C\c1ccncc1)/c1ccccc1 | -11.5%
Cc1cc(=O)c(C(=O)N[C@@H](C(=O)N[C@@H]2C(=O)N3C(C(=O)O)=C(CSc4nnnn4C)CS[C@H]23)c2ccc(O)cc2)c[nH]1 | -6.97%
O=c1[nH]c(=O)n([C@H]2C[C@H](O)[C@@H](CO)O2)cc1/C=C/Br | -17.1%
Nc1ncnc2c1ncn2CCOCP(=O)(O)O | -21.5%

same assay, conditions: GBM patient neurospheres viability, ATP luminescence, 48 h; tumour line A

SMILES | Potency
C=C[C@]1(C)C[C@@H](OC(=O)CSCCN(CC)CC)[C@]2(C)[C@H](C)CC[C@]3(CCC(=O)[C@H]32)[C@@H](C)[C@@H]1O | 7.94 µM (active)
CCSc1ccc2c(c1)N(CCCN1CCN(C)CC1)c1ccccc1S2 | 6.31 µM (active)
N#Cc1ccc2c(c1)N(CCCN1CCC(O)CC1)c1ccccc1S2 | 5.01 µM (active)
CNC(C)CCC=C(C)C (stereo not drawn) | 11.2 µM (active)

system: astro; experiment: as above; conditions: viability, ATP luminescence, 48 h; series mostly up to 45.9 µM; activity, negative = cell killing: at the top concentration
How it was run: as §1

SMILES | activity, negative = cell killing | Potency
c1ccc2c(c1)OCC(CN1CCCCC1)O2 (stereo not drawn) | -0.887% | 
CCOC(=O)[C@H](CS)NCCN[C@@H](CS)C(=O)OCC | -3.7% | 
C=CC[N+]1([C@H]2C[C@H]3[C@@H]4CC[C@H]5C[C@H](O)[C@@H](N6CCOCC6)C[C@]5(C)[C@H]4CC[C@]3(C)[C@H]2OC(C)=O)CCCC1 | -9.21% | 
ClC(Cl)Cl | -10% | 
C=C[C@]1(C)C[C@@H](OC(=O)CSCCN(CC)CC)[C@]2(C)[C@H](C)CC[C@]3(CCC(=O)[C@H]32)[C@@H](C)[C@@H]1O | -9.04% | 
OCCN1CCN(CC/C=C2/c3ccccc3Sc3ccc(Cl)cc32)CC1 | -24.4% [at 21.2 µM] | 
CO[C@@H]1[C@H](OC(=O)/C=C/C=C/C=C/C=C/C(=O)O)CC[C@]2(CO2)[C@H]1[C@@]1(C)O[C@@H]1CC=C(C)C | -13.1% | 
CC(C)Cc1ccc([C@@H](C)C(=O)NS(C)(=O)=O)cc1 | -16.6% | 
CNCC(=O)N[C@@H](CCCN=C(N)N)C(=O)N[C@H](C(=O)N[C@@H](Cc1ccc(O)cc1)C(=O)N[C@H](C(=O)N[C@@H](Cc1cnc[nH]1)C(=O)N1CCC[C@H]1C(=O)N[C@@H](C)C(=O)O)C(C)C)C(C)C | -3.51% | 
C=CC(C)(O)CC/C=C(\C)CCC=C(C)C (stereo not drawn) | -10.9% | 
OC[C@H]1O[C@@H](O[C@H]2[C@H](O)[C@@H](O)[C@H](O)O[C@@H]2CO)[C@H](O)[C@@H](O)[C@@H]1O | -8.44% | 
OCCOCCOCCO | -13.7% | 
CO/N=C(/C(=O)N[C@@H]1C(=O)N2C(C(=O)O)=C(COC(N)=O)CS[C@H]12)c1ccco1 |  | inactive
CCCCCCCCCC(=O)NO |  | inactive
CO[C@H]1O[C@@H]2O[C@@]3(C)CC[C@H]4[C@H](C)CC[C@@H]([C@H]1C)[C@@]24OO3 | -10.7% | 
Cc1ccc(C(C)(C)c2ccc(C)cc2)cc1 | -13.7% | 
NCCO/C=C/[C@H](N)C(=O)O | -11.9% | 
CCSc1ccc2c(c1)N(CCCN1CCN(C)CC1)c1ccccc1S2 | -11.5% [at 21.2 µM] | 
CCN(CC)CCOc1ccccc1OC | -12.8% | 
NCC[C@H](O)C(=O)N[C@@H]1C[C@H](N)[C@@H](O[C@H]2O[C@H](CN)[C@@H](O)[C@H](O)[C@H]2O)[C@H](O)[C@H]1O[C@H]1O[C@H](CO)[C@@H](O)[C@H](N)[C@H]1O | -14.8% | 

SMILES | activity, negative = cell killing | Potency
N#Cc1ccc2c(c1)N(CCCN1CCC(O)CC1)c1ccccc1S2 | -20.1% | 
CC(C)(C)CC(C)(C)c1ccc(OCCO)cc1 |  | 35.5 µM (active)
CCCCCCCCCCCCCCCCCC(=O)OC[C@@H](O)[C@H]1OC[C@H](O)[C@H]1O | -13.1% | 
OC[C@H]1O[C@@](CO)(O[C@H]2O[C@H](CO)[C@@H](O)[C@H](O)[C@H]2O)[C@@H](O)[C@@H]1O | -12.7% | 
O=C(O)/C=C/C(=O)Nc1ccc(S(=O)(=O)Nc2nccs2)cc1 | -16.6% | 
[O-][N+](=Nc1ccccc1)c1ccccc1 | -20.5% | 
Oc1ccc(Cl)c2c1CCC2 | -7.77% | 
Oc1cccc(O)c1O | -19.9% | 
CC1=CC(=O)NS(=O)(=O)O1 | 2.18% | 
OC[C@H]1O[C@@H]2O[C@H]3[C@H](O)[C@@H](O)[C@@H](O[C@H]4[C@H](O)[C@@H](O)[C@@H](O[C@H]5[C@H](O)[C@@H](O)[C@@H](O[C@H]6[C@H](O)[C@@H](O)[C@@H](O[C@H]7[C@H](O)[C@@H](O)[C@@H](O[C@H]1[C@H](O)[C@H]2O)O[C@@H]7CO)O[C@@H]6CO)O[C@@H]5CO)O[C@@H]4CO)O[C@@H]3CO | -23.7% | 
CC1CCCC(C)N1NC(=O)c1ccc(Cl)c(S(N)(=O)=O)c1 (stereo not drawn) | -8.24% [at 21.2 µM] | 
C(=C\c1ccncc1)/c1ccccc1 |  | inactive
O=C(O)Cc1nn(Cc2ccc(Br)cc2F)c(=O)c2ccccc12 | -28.6% | 
Cc1cc(=O)c(C(=O)N[C@@H](C(=O)N[C@@H]2C(=O)N3C(C(=O)O)=C(CSc4nnnn4C)CS[C@H]23)c2ccc(O)cc2)c[nH]1 | -2.57% | 
O=c1[nH]c(=O)n([C@H]2C[C@H](O)[C@@H](CO)O2)cc1/C=C/Br | -9.56% | 
CNC(C)CCC=C(C)C (stereo not drawn) | -19.1% | 
COC1[C@@H](O[C@@H]2O[C@H](C)[C@@H](O[C@H]3C[C@@](C)(O)[C@H](OC(=O)CC(C)C)[C@H](C)O3)[C@H](N(C)C)[C@H]2O)[C@@H](CC=O)C[C@@H](C)[C@@H](O)/C=C/C=C/C[C@@H](C)OC(=O)C[C@H]1OC(C)=O (stereo partly drawn) | 0.782% [at 21.2 µM] | 
O=C1c2ccccc2C(=O)C1c1ccc(F)cc1 | -15.3% | 
Nc1ncnc2c1ncn2CCOCP(=O)(O)O | -3.8% | 
